We go through 26 compounds from the supplement of paper PMC13380429.

The subject of assay [1] is Vero E6 infected with SARS-CoV-2. Nature of the assay: morphology score (similarity to uninfected cells); higher = more like uninfected cells. The note with it: 24 h.
For assay [2] the test system is unchanged. The experiment in a line: SARS-CoV-2 infection rate relative to infected DMSO; higher = more infection, active = 60 or less. The note with it: 24 h.

For `COC[C@@H](c1ccc(C(F)(F)F)cc1)N1CCN(C2(C)CCN(C(=O)c3c(C)ncnc3C)CC2)C[C@@H]1C` [vicriviroc] (10 µM), the morphology score in assay [1] worked out at 0.189. In addition, the SARS-CoV-2 infection rate in assay [2] is 100% (inactive).

In assay [1], `CC(C)(O)CNc1nc(Nc2ccnc(C(F)(F)F)c2)nc(-c2cccc(C(F)(F)F)n2)n1` [enasidenib] (10 µM) showed a morphology score of 0.237. Besides, in assay [2], the SARS-CoV-2 infection rate is 100% (inactive).

In assay [1], `O=Nc1c(O)[nH]c2c(Cl)c(Cl)ccc12` (10 µM) returned a morphology score of 0.117. The SARS-CoV-2 infection rate in assay [2] is 93.5% (inactive).

The compound `Cc1ccccc1N1CCN(CCc2nnc3n2CCCC3)CC1` [dapiprazole] (10 µM) yielded a morphology score in assay [1] of 0.109. Also, in assay [2], the SARS-CoV-2 infection rate is 87.5% (inactive).

On to `O=C(O)CCc1c[nH]c2ccccc12` (10 µM), for which the morphology score in assay [1] came to 0.0821. The SARS-CoV-2 infection rate in assay [2] was 104% (inactive).

With `N#C[C@@H]1C[C@@H]2C[C@@H]2N1C(=O)[C@@H](N)C12CC3CC(CC(O)(C3)C1)C2` (10 µM), in assay [1], the morphology score is -0.0311. In addition, the SARS-CoV-2 infection rate in assay [2] is 105% (inactive).

Compound `CC(C)C[C@H](NC(=O)[C@@H](Cc1c[nH]c2ccccc12)NC(=O)[C@H](Cc1ccc(O)cc1)NC(=O)[C@H](CO)NC(=O)[C@H](Cc1c[nH]c2ccccc12)NC(=O)[C@H](Cc1c[nH]cn1)NC(=O)[C@@H]1CCC(=O)N1)C(=O)N[C@@H](CCCNC(=N)N)C(=O)N1CCC[C@H]1C(=O)NCC(N)=O` [triptorelin] (10 µM) registered a morphology score in assay [1] of -0.0195. Also, in assay [2], the SARS-CoV-2 infection rate is 110% (inactive).

Regarding `NC(=O)c1ccc([N+](=O)[O-])cc1Cl` [aklomide] (10 µM), in assay [1], the morphology score was -0.229. Besides, the SARS-CoV-2 infection rate in assay [2] was 114% (inactive).

Take `CCOc1ccc(-n2c([C@@H](C)N(Cc3cccnc3)C(=O)Cc3ccc(OC(F)(F)F)cc3)nc3ncccc3c2=O)cc1` (racemic) (10 µM): in assay [1], the morphology score was determined as 0.181. In assay [2], the SARS-CoV-2 infection rate is 98.8% (inactive).

In turn, `CC[C@]12CCCN3CCc4c(n(c5ccccc45)C(=O)C1)[C@@H]32` [vinburnine] (10 µM) displayed a morphology score in assay [1] of -0.0662. Besides, in assay [2], the SARS-CoV-2 infection rate is 99.5% (inactive).

The compound `CO[C@@H]1COCC[C@@H]1N[C@@H]1CC[C@@](C(=O)N2CCc3ncc(C(F)(F)F)cc3C2)(C(C)C)C1` (10 µM) returned a morphology score in assay [1] of -0.21. Moreover, the SARS-CoV-2 infection rate in assay [2] is 113% (inactive).

For `CCNC(=O)[C@H]1O[C@@H](n2cnc3c(N)nc(NCCc4ccc(CCC(=O)O)cc4)nc32)[C@H](O)[C@@H]1O` (10 µM), the morphology score in assay [1] was -0.0155. In addition, in assay [2], the SARS-CoV-2 infection rate was 115% (inactive).

Regarding `FC(F)(F)c1cc(NC(=S)Nc2ccc(Br)cc2-c2nnn[nH]2)cc(C(F)(F)F)c1` (10 µM), in assay [1], the morphology score came to 0.0928. Moreover, the SARS-CoV-2 infection rate in assay [2] was 98% (inactive).

For the compound `CC(C)N(CCNC(=O)CN1CCCC1=O)C(C)C` [pramiracetam] (10 µM), in assay [1], the morphology score was -0.0542. The SARS-CoV-2 infection rate in assay [2] is 115% (inactive).

In assay [1], `NCCCCCC(O)(P(=O)(O)O)P(=O)(O)O` [neridronic-acid] (10 µM) gave a morphology score of 0.208. The SARS-CoV-2 infection rate in assay [2] was 91% (inactive).

With `COc1cc2nccc(Oc3ccc(NC(=O)Nc4ccc(F)cc4F)c(F)c3)c2cc1OC` (10 µM), the morphology score in assay [1] is 0.12. In addition, the SARS-CoV-2 infection rate in assay [2] is 111% (inactive).

For `CC(C)c1cc(-c2ccc(F)c3ccccc23)nc(N)n1` (10 µM), the morphology score in assay [1] turned out to be 0.153. Besides, in assay [2], the SARS-CoV-2 infection rate was 108% (inactive).

The compound `N#Cc1cc(-c2n[nH]c(-c3ccncc3)n2)ccn1` [topiroxostat] (10 µM) had a morphology score in assay [1] of 0.145. Also, the SARS-CoV-2 infection rate in assay [2] is 94.5% (inactive).

In assay [1], `C[C@]12CC[C@@H]3c4ccc(OC(=O)N(CCCl)CCCl)cc4CC[C@H]3[C@@H]1CC[C@@H]2OP(=O)(O)O` [estramustine-phosphate] (10 µM) yielded a morphology score of 0.0729. The SARS-CoV-2 infection rate in assay [2] is 100% (inactive).

Compound `NC(=O)c1cccc2cn(-c3ccc([C@@H]4CCCNC4)cc3)nc12` [niraparib] (0.833333 µM) came in with a morphology score in assay [1] of 0.0643. The SARS-CoV-2 infection rate in assay [2] is 102% (inactive).

In turn, `Cc1c(C(=O)Nc2ccc(N3C[C@@H](C)O[C@@H](C)C3)nc2)cccc1-c1ccc(OC(F)(F)F)cc1` [sonidegib] (10 µM) registered a morphology score in assay [1] of -0.0039. The SARS-CoV-2 infection rate in assay [2] was 108% (inactive).

In turn, `O=C(O)CNC(=O)C1C(=O)N(C2CCCCC2)C(=O)N(C2CCCCC2)C1=O` [daprodustat] (10 µM) had a morphology score in assay [1] of 0.206. Further, the SARS-CoV-2 infection rate in assay [2] is 81.5% (inactive).

With `Cn1cc(-c2ccc(F)c(C(F)(F)F)c2)nc1C1CCN(c2ncnc3[nH]ncc23)CC1` (10 µM), the morphology score in assay [1] came out at 0.119. In addition, the SARS-CoV-2 infection rate in assay [2] was 110% (inactive).

`CC[N+](C)(CC)CCOC(=O)C1c2ccccc2Oc2ccccc21` [methantheline] (10 µM) came in with a morphology score in assay [1] of 0.0949. Moreover, the SARS-CoV-2 infection rate in assay [2] is 106% (inactive).

`CCCC(=O)Nc1cccc(NC(=O)c2ccccc2Br)c1` (10 µM) gave a morphology score in assay [1] of -0.131. In addition, in assay [2], the SARS-CoV-2 infection rate was 110% (inactive).

Turning to `OC[C@H]1O[C@@H](Oc2ccc(O)cc2)[C@H](O)[C@@H](O)[C@@H]1O` [arbutin] (10 µM), the morphology score in assay [1] amounted to 0.104. Also, the SARS-CoV-2 infection rate in assay [2] was 104% (inactive).
